# System: TSSK1B
# Settings: concentration: 1 μM, replicates: in singlicate; n = 1
# 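Also: KINOMEscan kinase panel screen.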
row,Structure (SMILES),%Inh
1,Cc1ccc(C(=O)N2CC[C@@H](O)C2)cc1-n1c(C)cc(OCc2ccc(F)cc2F)c(Br)c1=O,0%
2,Oc1cc(Nc2ccnc3cc(I)ccc23)ccc1F [GW552771],6%
3,c1ccc(-c2n[nH]cc2Nc2ccnc3ccccc23)nc1 [GW694077],12%
4,CC(C)c1nc(-c2cccc(NS(=O)(=O)c3c(F)cccc3F)c2F)c(-c2ccnc(Nc3ccc(N4CCOCC4)nc3)n2)s1 [GSK2008607],0%
5,Cn1cc(-c2[nH]c3cc(NC(=O)[C@H](N)C4CCCCC4)cc4c3c2C=NNC4=O)cn1,73%
6,C[C@@H](Oc1cc(-n2cnc3cc(-c4ccnc(NCCS(C)(=O)=O)c4)ccc32)sc1C(N)=O)c1ccccc1Cl [GSK907232],11%

# System: TSSK3
# Settings: concentration: 1 μM, replicates: in singlicate; n = 1
row,Structure (SMILES),%Inh
1,Cn1cc(-c2ccc3c(c2)CCN3C(=O)Cc2cccc(Cl)c2)c2c(N)ncnc21 [GSK2606590],17%
2,COc1ccc(-c2coc3ccc(-c4nnc(SCc5ccc(OC)c(C(F)(F)F)c5)o4)cc23)cc1,0%
3,CCS(=O)(=O)c1ccc(OC)c(Nc2nccc(-c3c(-c4cccc(NC(=O)c5c(F)cccc5F)c4)nn4ncccc34)n2)c1 [GSK326180],12%
4,O=C(Nc1cccc(-c2nn3ccccc3c2-c2ccnc(Nc3cccc(C(F)(F)F)c3)n2)c1)c1c(F)cccc1F [GSK292658],5%
5,NCCCC(NC(=O)c1cc(Br)c(-c2ccnc3[nH]ccc23)s1)c1ccccc1.O=C(O)C(F)(F)F.O=C(O)C(F)(F)F (stereo not shown) [GSK1287544],1%
6,CC(=O)Nc1nc2cnc(Nc3cc(NC(=O)c4cccc(C5(C#N)CC5)c4Cl)ccc3C)nc2s1,0%
7,COc1ccc(CNC(=O)NC2CCN(c3ccnc(Nc4ccc(F)cc4)n3)CC2)cc1 [GSK1379788],18%
8,Clc1ccc(-c2nn3ncccc3c2-c2ccnc(Nc3ccc4c(c3)OCCO4)n2)cc1 [GW829116],0%
9,CC(C)(C)c1ccc2nccc(Nc3cccc(O)c3)c2c1 [GW856795],60%
10,COc1cc(Nc2nccc(N3CCC(NC(=O)Nc4cccc(C(C)=O)c4)C3)n2)cc(OC)c1OC (stereo not shown) [GSK1379753],9%
11,COc1cc(Nc2nccc(-c3c(-c4cccc(NC(=O)c5c(F)cccc5F)c4)nn4ccccc34)n2)cc(OC)c1OC [GSK323521],20%
12,COc1cccc(NC(=O)NC2CCN(c3ccnc(Nc4cc(OC)c(OC)c(OC)c4)n3)C2)c1 (stereo not shown) [GSK1379763],20%
13,O=C(O)C(F)(F)F.O=C(O)C(F)(F)F.O=c1[nH]ccc2nc(N[C@@H]3CCCNC3)nc(Nc3ccc(S(=O)(=O)N4CCOCC4)cc3)c12 [GSK2177277],99.7%
14,CCCCc1nn2ncccc2c1-c1ccnc(Nc2ccc(N3CCN(C)CC3)cc2)n1 [GW684941],7%
15,CN(c1ccc(NC(=O)Nc2cc(C(F)(F)F)ccc2F)cc1)c1ccnc(Nc2ccc(S(N)(=O)=O)cc2)n1 [GW809893],9%
16,Nc1ncc(-c2cccnc2)c2scc(-c3ccc4c(c3)CCN4C(=O)Cc3ccccc3)c12 [GSK683281],22%
17,Cc1ccc(C(=O)Nc2ccc(Nc3ccnc4cc(-c5nccs5)ccc34)cc2O)cc1.Cl [GW494702],6%
18,COc1cc(Nc2nccc(N3CCC(NC(=O)c4cc5ccccc5s4)C3)n2)cc(OC)c1OC (stereo not shown) [GSK1379760],26%
19,O=C(Nc1cccc(-c2nn3ccccc3c2-c2ccnc(Nc3cccc(F)c3)n2)c1)c1c(F)ccc(F)c1Cl [GSK357952],6%

row,Structure (SMILES),%Inh
1,CN(C)Cc1ccc(-c2ccc3c(Nc4ccc(Oc5ccccn5)cc4)ccnc3c2)o1 [GW567148],6%
2,CNC(=O)c1ccccc1Nc1nc(Nc2ccc(N3CCOCC3)cc2)ncc1Cl.Cl [GSK1576028],17%
3,Cl.Cl.NCC(NC(=O)c1cc(-c2ccccc2)c(-c2ccnc3[nH]ccc23)s1)c1ccccc1 (stereo not shown) [GSK1321561],18%
4,COc1ccc(Nc2nccc(N3CCC(NC(=O)Nc4cccc(OC)c4)C3)n2)cc1 (stereo not shown) [GSK1379742],18%
5,COC(=O)Nc1nc2cc(Oc3ccc(NC(=O)Nc4cc(C(F)(F)F)ccc4F)cn3)ccc2[nH]1.Cl.Cl [GW681170],16%
6,O=C(Nc1n[nH]c2cc(-c3ccoc3)ccc12)C1CC1 [SB-738481],0%
7,CSc1cccc2c(-c3ccncn3)c(-c3ccc(F)cc3)nn12 [GW514786],22%
8,c1ccc(Oc2ccc(Nc3ccnc4cc(-c5ccc(CNCCN6CCOCC6)o5)ccc34)cc2)nc1 [GW567145],2%
9,Nc1ncnc2c1nc(-c1ccccc1)n2-c1ccccc1 [SKF-97293],22%
10,Cl.c1ccc(-c2ccc3c(Nc4ccc5[nH]ccc5c4)ccnc3c2)nc1 [GW440138],5%
11,Cl.NC(=O)c1cccc(Nc2nccc(Nc3ccc(Oc4c(Cl)cccc4Cl)c(Cl)c3)n2)c1 [GW659009],88%
12,Cc1occc1-c1ncc(OC[C@@H](N)Cc2c[nH]c3ccccc23)cc1-c1ccc2[nH]nc(C)c2c1.O=C(O)C(F)(F)F [GSK682037],13%
13,Cc1ccc(C(=O)N2CC[C@@H](O)C2)cc1-n1c(C)cc(OCc2ccc(F)cc2F)c(Br)c1=O,0%
14,Oc1cc(Nc2ccnc3cc(I)ccc23)ccc1F [GW552771],13%
15,c1ccc(-c2n[nH]cc2Nc2ccnc3ccccc23)nc1 [GW694077],28%
16,CC(C)c1nc(-c2cccc(NS(=O)(=O)c3c(F)cccc3F)c2F)c(-c2ccnc(Nc3ccc(N4CCOCC4)nc3)n2)s1 [GSK2008607],34%
17,Cn1cc(-c2[nH]c3cc(NC(=O)[C@H](N)C4CCCCC4)cc4c3c2C=NNC4=O)cn1,23%
18,C[C@@H](Oc1cc(-n2cnc3cc(-c4ccnc(NCCS(C)(=O)=O)c4)ccc32)sc1C(N)=O)c1ccccc1Cl [GSK907232],9%

# Reference: PMC5540273 (PLoS ONE, 2017)
